Some test systems named below: NCI-H23 lung; NCI-H226 lung; NCI-H322M lung; HOP-62 NSCLC; NCI-H460 lung; NCI-H522 lung; A549/ATCC NSCLC; 786-0 renal; COLO 205 colon; DU-145 prostate; K-562 leukemia; MALME-3M melanoma; MDA-MB-231 breast; RXF 393 renal; SF-268 CNS; SF-295 CNS; SF-539 CNS; UACC-257 melanoma; M14 melanoma; HCT-15 colon.
Experiment in all cases: NCI-60 one-dose screen, 48 h (100 = growth as untreated, 0 = no growth, -100 = all killed)
Holding throughout (conditions): 10 µM

Drawing on PubChem BioAssay (NCI), this text covers growth for 7 molecules.

Compounds without any hit were thinned out: in the full panel of roughly 83,000, 20% have a hit.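 Results are percent growth after 48 hours of single-concentration exposure. 100 means growth as in untreated cells, lower positive values show inhibition; negative values down to -100 show cell death.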 Values without a mark were called inactive. Calls of active or inactive are those of the source. Rule for the calls: active = growth percent below 10; inactive = the rest.

With `COc1ccc(CN2CCC(N3CCCC3=O)c3cc(Cl)ccc32)cc1` (stereo not given), the growth with NCI-H23 lung was 96%; with NCI-H226 lung, 114%; with NCI-H322M lung it was 104%; with HOP-62 NSCLC, 98.3%; in the test on NCI-H460 lung, 110%; in the test on NCI-H522 lung, 75.6%. Further, the growth was 104% in the test on A549/ATCC NSCLC; 109% in the test on 786-0 renal; 110% in the test with COLO 205 colon; 116% with DU-145 prostate; 106% in the test with K-562 leukemia; 88.6% with MALME-3M melanoma. The growth was 123% in the test on MDA-MB-231 breast; 126% in the test with RXF 393 renal; 108% in the test on SF-268 CNS; 124% in the test on SF-295 CNS; 110% in the test on SF-539 CNS; 112% with UACC-257 melanoma. In addition, the growth in the test with M14 melanoma is 97%; in the test on HCT-15 colon, 104%.

On to `CS(=O)(=O)Nc1ccc(Nc2c3ccccc3nc3cc([N+](=O)[O-])ccc23)cc1`, for which the growth in the test with NCI-H23 lung is 1.7% (active); in the test with NCI-H226 lung, 0.761% (active); in the test with NCI-H322M lung, 62.6%; with HOP-62 NSCLC, 19.2%; with NCI-H460 lung, 0.406% (active); in the test with NCI-H522 lung, -51.5% (active). The growth was 16.5% in the test with A549/ATCC NSCLC; 6.96% (active) with 786-0 renal; 17.1% in the test with COLO 205 colon; 8.04% (active) in the test on DU-145 prostate; 7.9% (active) in the test on K-562 leukemia; 22.6% in the test with MALME-3M melanoma. Also, the growth in the test with MDA-MB-231 breast was 50.9%; in the test with RXF 393 renal, 34.5%; with SF-268 CNS, 11.6%; with SF-295 CNS it was 4.34% (active); in the test with SF-539 CNS, 24.4%; with UACC-257 melanoma, 44.6%. Also, the growth in the test with M14 melanoma was 4.52% (active); in the test on HCT-15 colon, 6.81% (active).

As to `Cc1ccc(S(=O)(=O)OCCN(CCOS(=O)(=O)c2ccc(C)cc2)c2c[nH]c(=O)[nH]c2=O)cc1`, the growth in the test on NCI-H23 lung was 108%; in the test on NCI-H226 lung it was 99.2%; in the test with NCI-H322M lung, 105%; with HOP-62 NSCLC, 108%; in the test on NCI-H460 lung, 114%; in the test on NCI-H522 lung, 125%. Moreover, the growth in the test with A549/ATCC NSCLC was 101%; with 786-0 renal, 112%; in the test on COLO 205 colon, 115%; with DU-145 prostate it was 124%; in the test on K-562 leukemia, 105%; in the test with MALME-3M melanoma, 117%. In addition, the growth in the test with MDA-MB-231 breast is 109%; with RXF 393 renal it was 106%; in the test with SF-268 CNS, 108%; in the test on SF-295 CNS it was 112%; in the test with SF-539 CNS, 96.4%; in the test with UACC-257 melanoma it was 91.4%. The figures for the growth in the test with M14 melanoma and in the test with HCT-15 colon were 105% and 99.7%, respectively.

For the molecule `CCOC(=O)C(NC(=O)C(Cl)Cl)C(O)c1ccccc1` (stereo not given), the growth in the test with NCI-H23 lung was 102%; with NCI-H226 lung, 93.1%; with NCI-H322M lung, 105%; with HOP-62 NSCLC, 82.8%; with NCI-H460 lung it was 102%; with NCI-H522 lung, 122%. In addition, the growth in the test with A549/ATCC NSCLC was 117%; in the test with 786-0 renal, 129%; in the test with COLO 205 colon, 126%; in the test on DU-145 prostate, 102%; with K-562 leukemia it was 87.5%; in the test with MALME-3M melanoma, 108%. Also, the growth with MDA-MB-231 breast is 98.3%; with RXF 393 renal it was 78.7%; in the test on SF-268 CNS it was 99.3%; in the test on SF-295 CNS, 76.1%; with SF-539 CNS, 99.5%; with UACC-257 melanoma, 105%. The growth was 92.6% with M14 melanoma and 117% with HCT-15 colon.

Take `O=C(c1ccc(Cl)cc1Cl)N1CCOCC1`: the growth with NCI-H23 lung was 97.3%; in the test with NCI-H226 lung, 96.8%; with NCI-H322M lung it was 101%; in the test with HOP-62 NSCLC, 97%; in the test on NCI-H460 lung, 104%; in the test with NCI-H522 lung, 103%. Further, the growth was 98.4% with A549/ATCC NSCLC; 97.4% with 786-0 renal; 111% with COLO 205 colon; 109% in the test with DU-145 prostate; 89.1% in the test with K-562 leukemia; 112% with MALME-3M melanoma. Further, the growth in the test on MDA-MB-231 breast was 98.5%; with RXF 393 renal it was 116%; with SF-268 CNS, 98.1%; in the test with SF-295 CNS, 140%; in the test on SF-539 CNS, 96.9%; in the test with UACC-257 melanoma, 96.6%. Moreover, the growth with M14 melanoma was 103%; in the test with HCT-15 colon, 112%.

Take `CC(C)(C#N)Nc1ccccc1`: the growth with NCI-H23 lung was 108%; with NCI-H226 lung, 95.8%; with NCI-H322M lung, 124%; with HOP-62 NSCLC it was 108%; with NCI-H460 lung, 109%; with NCI-H522 lung, 94.1%. The growth with A549/ATCC NSCLC was 96.9%; in the test with 786-0 renal, 101%; with COLO 205 colon it was 109%; in the test on DU-145 prostate it was 118%; with K-562 leukemia, 102%; in the test with MALME-3M melanoma, 104%. In addition, the growth was 100% in the test with MDA-MB-231 breast; 101% with RXF 393 renal; 113% in the test with SF-268 CNS; 77.7% in the test with SF-295 CNS; 96.2% in the test on SF-539 CNS; 98.5% in the test on UACC-257 melanoma. Further, the values for the growth in the test on M14 melanoma and in the test with HCT-15 colon were 107% and 99%, respectively.

In the case of `COc1cc(-c2nn3c(/C=C4/C(=O)Nc5ccccc54)c(-c4ccc(C)cc4)nc3s2)cc(OC)c1OC`, the growth was 51.2% in the test with NCI-H23 lung; 96.4% in the test with NCI-H226 lung; 73.5% in the test with NCI-H322M lung; 79.5% with HOP-62 NSCLC; 29% with NCI-H460 lung; 58% with NCI-H522 lung. Also, the growth with A549/ATCC NSCLC was 29.8%; with 786-0 renal, 70.9%; in the test on COLO 205 colon it was 68.5%; in the test on DU-145 prostate, 14%; with K-562 leukemia, 55.7%; in the test on MALME-3M melanoma, -23.8% (active). The growth was 50.6% in the test on MDA-MB-231 breast; 63.7% in the test on RXF 393 renal; 15.9% in the test on SF-268 CNS; 74.1% in the test with SF-295 CNS; 81.8% in the test on SF-539 CNS; 34.4% in the test with UACC-257 melanoma. For the same molecule, the results for the growth with M14 melanoma and in the test on HCT-15 colon were 42.9% and 58.9%, respectively.
